Laboratory results taken from PubChem BioAssay (NCATS).
Calls of active or inactive are those of the source. Where a call stands in place of a potency, no number is given. The call rests on the fitted dose curve; in most records, active means well fitted curve in the direction sought with a large enough effect; inconclusive means small, poorly fitted or top-dose-only effect, or another doubt; inactive means no such curve, though single readings can be large or run the other way.

These compounds were tested against Hexokinase-4 (Homo sapiens) + Glucokinase regulatory protein (Homo sapiens) (UniProt P35557+Q14397) (assay: qHTS assay for inhibitors of recombinant human GCK-GKRP interaction: Diaphorase-coupled assay (AID 743205)). Details: G6PDH/diaphorase resorufin fluorescence; series mostly up to 57.5 µM.
Source text: Glucokinase (GCK) is a glucose sensor in hepatocytes and pancreatic beta-cells. Hepatic GCK is regulated by glucokinase regulatory protein (GKRP), which is predominantly localized to the liver. GKRP binds to GCK inhibiting its activity in the fasting state while in the presence of glucose the GKRP is displaced. There is an additional layer of regulation by fructose 1-phosphate and fructose 6-phosphate, which inhibit and enhance the GCK-GKRP interaction, respectively. GCK plays a role in glucose homeostasis and there is an interest in the development of strategies to activate GCK to lower blood glucose levels in type 2 diabetes. To date the majority of effort has focused on direct activation of GCK and the assays developed herein look to activate GCK by inhibiting its binding to GKRP. A compound that inhibits the interaction of GCK with GKRP could be important for the treatment of diabetes and can also be used as a tool compound to further elucidate GCK-GKRP biology. To that end, we have developed a sensitive HTS biochemical assay where in GCK activity is coupled to G6PDH and Diaphorase to interrogate the GCK-GKRP interaction. This assay was screened against a small compound library to look for modulators of activity.
2 uL of substrate (columns 1-48) are dispensed into Greiner, black solid-bottom 1536-well assay plates. Compounds (23 nL) are then transferred via Kalypsys pin tool equipped with 1536-pin array (10 nL slotted pins, V&P Scientific, San Diego, CA). The library compounds are in columns 5-48 and columns 1-4 serve as controls with DMSO in columns 1 and 3 and 26 mM 1:1.5 fold serial of gluckokinase activator (GKA-EMD) in column 2 and 26 mM of the glucokinase activator (GKA-EMD) in column 4. Following addition of compound and a 20 minute incubation, 1 uL of enzyme mix (GST-GCK, FLAG-GKRP and diaphorase) is added to columns 1, 2, 4-48 and 1 uL of no enzyme mix (FLAG-GKRP and diaphorase) is added to column 3 and the fluorescent product resorufin generated from resazurin was monitored on a Viewlux (PerkinElmer, Shelton, CT, USA) with excitation at 525 nm and emission at 590 nm in kinetic mode where the plate was read every minute for 30 minutes. The final concentration of reagents in the reaction are 25 mM Hepes pH 7.6, 25 mM KCl, 2 mM MgCl2, 1.4 mM 2-mercaptoethanol, 0.025% BSA, 0.01% Tween-20, 0.15 mM NADP+, 5 mM glucose, 0.4 mM ATP, 4 U/ml G6PDH, 0.1 mM resazurin, 10 nM GST-GCK, 10 nM FLAG-GKRP, diaphorase (0.1 mg/mL). Data are normalized to DMSO-treated control columns with (maximum signal) and without (minimum signal) enzyme.

Chain of Hexokinase-4 (Homo sapiens) + Glucokinase regulatory protein (Homo sapiens) (P35557 whole entry, looked up): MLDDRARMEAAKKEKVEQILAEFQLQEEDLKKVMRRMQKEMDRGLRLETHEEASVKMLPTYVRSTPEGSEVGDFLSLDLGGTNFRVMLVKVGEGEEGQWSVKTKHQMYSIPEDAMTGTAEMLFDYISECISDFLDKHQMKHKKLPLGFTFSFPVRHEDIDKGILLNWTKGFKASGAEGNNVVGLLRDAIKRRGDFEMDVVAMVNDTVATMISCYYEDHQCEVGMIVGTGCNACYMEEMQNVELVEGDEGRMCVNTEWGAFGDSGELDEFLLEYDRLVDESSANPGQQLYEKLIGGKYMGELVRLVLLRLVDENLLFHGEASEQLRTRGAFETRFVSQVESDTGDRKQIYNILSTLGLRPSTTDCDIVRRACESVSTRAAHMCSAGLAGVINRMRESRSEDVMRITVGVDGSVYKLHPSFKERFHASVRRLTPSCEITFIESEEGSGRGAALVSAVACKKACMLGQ
Chain of Hexokinase-4 (Homo sapiens) + Glucokinase regulatory protein (Homo sapiens) (Q14397 whole entry, looked up): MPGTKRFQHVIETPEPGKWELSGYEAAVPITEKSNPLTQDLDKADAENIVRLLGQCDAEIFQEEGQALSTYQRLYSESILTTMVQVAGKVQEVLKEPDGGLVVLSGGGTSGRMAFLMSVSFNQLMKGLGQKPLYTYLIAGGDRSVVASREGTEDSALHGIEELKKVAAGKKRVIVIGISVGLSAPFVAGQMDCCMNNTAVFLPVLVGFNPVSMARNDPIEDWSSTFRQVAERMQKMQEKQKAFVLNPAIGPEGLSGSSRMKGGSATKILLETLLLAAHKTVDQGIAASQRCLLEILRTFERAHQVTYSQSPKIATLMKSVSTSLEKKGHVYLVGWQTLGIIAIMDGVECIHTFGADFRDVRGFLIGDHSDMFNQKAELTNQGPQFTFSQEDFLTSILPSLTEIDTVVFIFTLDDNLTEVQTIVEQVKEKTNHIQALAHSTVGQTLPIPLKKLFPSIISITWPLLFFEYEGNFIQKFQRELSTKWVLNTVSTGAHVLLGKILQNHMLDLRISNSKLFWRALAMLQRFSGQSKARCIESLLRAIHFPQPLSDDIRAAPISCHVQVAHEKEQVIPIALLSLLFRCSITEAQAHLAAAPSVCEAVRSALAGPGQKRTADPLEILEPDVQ

SMILES	Potency
C[C@H](NC(=O)/C(C#N)=C/c1ccc(O)c(O)c1)c1ccccc1	inactive
C=C1C[C@@]23CC[C@H]4[C@@](C)(CCC[C@@]4(C)C(=O)O)[C@@H]2CC[C@]1(O)C3	inactive
c1ccc(C(NCc2cccnc2)(c2ccccc2)c2ccccc2)cc1	inactive
CCCC(=O)NCCc1c2n(c3ccc(OC)cc13)CCCc1ccccc1-2	inactive
CCCc1c(OCCCOc2ccc(OCC(=O)O)cc2)ccc(C(C)=O)c1O	inactive
COc1ccccc1N1CCN(CCCNc2c(C)c(=O)n(C)c(=O)n2C)CC1	inactive
COc1cc(N)c(Cl)cc1C(=O)OCCN1CCCCC1	inactive
Oc1ccc(/C=C/c2ccc(/C=C/c3ccc(O)cc3)c(Br)c2)cc1	inactive
O=[N+]([O-])c1cccc2c(Br)[nH]nc12	inactive
CCCCCC(O)CCCC(=O)O (stereo not given)	inactive
O=C(O)CCC(=O)N1CCCC1C(=O)O (stereo not given)	inactive
Cc1ccccc1/C=C/C1=NCCN1	inactive
CN1CCC2(CCN3CCc4c(oc5ccccc45)C3C2)N(C)C1=O (stereo not given)	inactive
C=CCNc1ncnc2ccc(Br)cc12	inactive
N[C@@H](CCC(=O)N[C@H](CSN=O)C(=O)NCC(=O)O)C(=O)O	inactive
O=C(O)C1=CCNCC1	inactive
O=C(c1ccc2c(c1)OCCO2)N1CCCCC1	inactive
N[C@H](C(=O)O)c1cc(O)cc(O)c1	inactive
O=C(O)C1CCNCC1	inactive
CCCCCCC/C=C\CCCCCCCCC(=O)O	inactive

SMILES	Potency
O=c1[nH]c(=S)[nH]c(-c2ccccc2)c1Cc1c(O)ccc2ccccc12	inactive
CCCN(CCc1ccccc1)C1CCc2c(O)cccc2C1 (stereo not given)	inactive
Nc1ccc(CCNc2ncnc3c2ncn3C2OC(CO)C(O)C2O)cc1 (stereo not given)	inactive
N[C@H](C(=O)O)[C@H](O)C(=O)O	inactive
CCc1ccc2c(-c3cccc(Cl)c3)nc(=O)n(CC)c2n1	inactive
CCCCCCCCCC[Si](C)(C)CCC(=O)NC(Cc1ccc(C)cc1)c1ccccc1 (stereo not given)	inactive
Brc1c(Br)c(Br)c2[nH]cnc2c1Br	inactive
CC(=O)O[C@H]1Cc2ccccc2N(C(N)=O)c2ccccc21	inactive
CCCCOC(=O)NS(=O)(=O)c1sc(CC(C)C)cc1-c1ccc(Cn2c(CC)nc3c(C)cc(C)nc32)cc1	inactive
N[C@H](C(=O)O)[C@H]1C[C@@H]1C(=O)O	inactive
CN[C@H](CC(=O)O)C(=O)O	inactive
O=C(O)/C=C/c1cnc[nH]1	inactive
Cc1cccc(C(=O)NCN2CCN(c3ccccc3C#N)CC2)c1	inactive
CC(C)NC[C@H](O)COc1ccc(CC(N)=O)cc1	inactive
O=C(O)C1=CCCN(CCON=C(c2ccccc2)c2ccccc2)C1	inactive
C[C@H](O)C(=O)C1=Nc2c(nc(N)[nH]c2=O)NC1	inactive
O=c1ccc2c(OCCCCc3ccccc3)c3ccoc3cc2o1	inactive
CC#CCOC(=O)c1c(C)nc2sc3c(c2c1N)CCC(O)C3 (stereo not given)	inactive
CCCn1c(=O)c(C)cn2nc(N)nc12	inactive
CNCCc1cnc(CCC(c2ccccc2)c2ccccc2)[nH]1	inactive
